Results on 37 molecules are retold here after article PMC5540273 (PLoS ONE, 2017).

Molecules are shown by their SMILES.
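Further: KINOMEscan kinase panel screen.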

The subject of this experiment is CAMK2A. The following applies: concentration: 1 μM, replicates: in singlicate; n = 1.
Turning to `O=C(Nc1n[nH]c2cc(-c3cccs3)ccc12)C1CC1` [SB-731284], the “%Inh” value was found to be 0%. In the case of `Fc1cc(Cl)ccc1Nc1ccnc2cc(-c3ccc(CN4CCSCC4)o3)ccc12` [GW560106] it was 0%.

For the molecule `Fc1cc(Cl)ccc1Nc1ccnc2cc(-c3ccc(CN4CCOCC4)o3)ccc12` [GW560109], the “%Inh” value stood at 0%. With `COc1ccc(NC(=O)c2ccoc2)cc1-c1ccc(C(=O)NCC2CC2)cc1` [GW810437], the “%Inh” value amounted to 0%.

As for `COC(=O)Nc1nc2ccc(Oc3ccc(CC(=O)Nc4cc(C(F)(F)F)ccc4F)cc3)cc2[nH]1` [GW680903], the “%Inh” value is on record as 0%. The same measure for `O=C(Nc1n[nH]c2nc(-c3cccc(O)c3)ccc12)C1CC1` [SB-711805]: 0%; for `Cc1cccc(Nc2nc(N[C@H]3CCCC[C@H]3N)ncc2C(N)=O)c1.Cl` [GSK986310]: 0%; for `CCn1c(-c2nonc2N)nc2c(-c3ccccc3)ncc(OCCCN)c21.O=C(O)C(F)(F)F.O=C(O)C(F)(F)F` [GSK260205]: 0%.

Consider `COc1ccc(C)c(Nc2ccnc(Nc3ccc(-c4cnc[nH]4)cc3)n2)c1.Cl` [GW784041], for which the “%Inh” value was 0%. The same measure for `CS(=O)(=O)c1cccc(CNc2nc(Nc3ccc4c(c3)CCC(=O)N4)ncc2C(F)(F)F)c1`: 0%; for `O=C(O)C(F)(F)F.O=c1[nH]ccc2nc(N[C@@H]3CCNC3)nc(Nc3ccc4c(c3)S(=O)(=O)CC4)c12` [GSK2181306]: 59%; for `COc1cc(Nc2nccc(N3CCC(NS(=O)(=O)c4ccc(NC(C)=O)cc4)CC3)n2)cc(OC)c1OC` [GSK1379825]: 0%.

In the case of `CN(C)CCNS(=O)(=O)c1ccc(-c2ccnc3[nH]ccc23)cc1` [GSK977620], the “%Inh” value stood at 0%. In the case of `Nc1cccc(-c2ccc3c(N)n[nH]c3c2)c1` [GSK2193613] it was 0%.

On to `Cc1ccc(NC(=O)c2ccnc(N3CCCCC3)c2)cc1-c1ccc(C(=O)NCC2CC2)cc1` [GW775610], for which the “%Inh” value was 0%. In the case of `c1ccc(Oc2ccc(Nc3ccnc4cc(-c5ccc(CN6CCCCC6)o5)ccc34)cc2)nc1` [GW567143] it was 0%; in that of `CC(C)c1nc(-c2cccc(NS(=O)(=O)c3c(F)cccc3F)c2)c(-c2ccnc(Nc3ccc(N4CCOCC4)nc3)n2)s1.Cl` [GSK1723980], 0%. In the case of `CN(c1ccc(NC(=O)N2CCN(CCCN3CCOCC3)CC2)cc1)c1ccnc(Nc2ccc(CS(C)(=O)=O)cc2)n1.Cl` [GW830899] it was 0%; in that of `Cn1cc(-c2ccc3c(c2)CCN3C(=O)Cc2cc(F)cc(F)c2F)c2c(N)ncnc21` [GSK2634140], 0%. In the case of `CC(C)NCC(Cc1ccccc1)NC(=O)c1cc(Br)c(-c2ccnc3[nH]ccc23)s1.Cl.Cl` (stereo not shown) [GSK1383281], the “%Inh” value amounted to 0%. The same measure for `COc1cccc(C2=C(Nc3cccc(O)c3)C(=O)NC2=O)c1` [SB-390771]: 17%; for `COc1cccc(CC(=O)N2CCc3cc(-c4cn(C)c5ncnc(N)c45)ccc32)c1` [GSK2608899]: 0%. `O=C(Nc1n[nH]c2nc(-c3ccccc3O)ccc12)C1CC1` [SB-711880]: the “%Inh” value is listed as 0%. The same measure for `N#CC1(c2cccc(C(=O)Nc3cccc(Oc4ccc5nc(NC(=O)C6CC6)sc5n4)c3)c2)CC1`: 29%; for `COc1cc(Nc2nccc(N3CCC(NC(=O)Nc4ccc5c(c4)OCO5)C3)n2)cc(OC)c1OC` (stereo not shown) [GSK1379766]: 0%. In the case of `Cc1ccc(-c2ccc3occ(-c4ccc(S(C)=O)cc4)c3c2)nn1` (stereo not shown) it was 0%; in that of `CN(c1ccc(F)c(NC(=O)c2cccc(OC(C)(C)C#N)c2Cl)c1)c1ccc2nc(NC(=O)C3CC3)sc2n1`, 1%; in that of `CN(c1ccc2c(c1)nc(NCc1ccccc1)n2C)c1ccnc(Nc2ccc(CS(C)(=O)=O)cc2)n1.Cl` [GW811603], 0%.

For the molecule `Nc1ncc(-c2ccc3nccc(-c4ccncc4)c3c2)cc1S(=O)(=O)N1CCCCC1` [GSK1693850], the “%Inh” value turned out to be 4%. The same measure for `Nc1ncc(-c2cn[nH]c2)c2scc(-c3ccc4c(c3)CCN4C(=O)Cc3ccccc3)c12` [GSK2593067]: 0%.

For the molecule `CN(C)c1ncnc2nc[nH]c12` [SKF-31736], the “%Inh” value came out at 12%. The same measure for `Cl.Cl.NC(CNC(=O)c1cc(Br)c(-c2ccnc3[nH]ccc23)s1)c1ccccc1` (stereo not shown) [GSK1322949]: 45%; for `CNc1nccc(-c2ccc3c(N)n[nH]c3c2)n1` [GSK2206003]: 14%.

As for `COc1cc(Nc2ccnc3cc(-c4ccncc4)ccc23)cc(OC)c1OC.Cl` [GW494610], the “%Inh” value was 0%.

Consider `COc1cccc(-c2nc(-c3ccccc3)[nH]c2-c2ccncc2)c1` [SB-610250], for which the “%Inh” value worked out at 0%. The same measure for `O=C1NC(=O)C(c2ccccc2Cl)=C1Nc1cccc(Cl)c1` [SB-342409]: 10%. `O=C(O)C(F)(F)F.O=c1[nH]ccc2nc(N[C@@H]3CCNC3)nc(Nc3cc(Cl)cc(Cl)c3)c12` [GSK2188764]: the “%Inh” value is 71%.
